PubChem BioAssay (EPA / NIEHS)
Activity calls are given as the source filed them. Rule for the calls: active = hit-call score of the fitted dose curve at least 0.9, where 1 is the maximum; inactive = score below 0.9.

The molecules below were run on Nuclear factor NF-kappa-B p105 subunit (Homo sapiens) (UniProt P19838) (assay: LTEA_HepaRG_NFKB1: Life Technologies and Expression Analysis (LTEA) Assay for Nuclear Factor Kappa B Subunit 1 (NFKB1) using HepaRG (AID 2283521;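 for outcome: TaqMan qRT-PCR transcript normalised to ACTB GAPDH and POLR2A housekeeping genes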)). Conditions: mRNA level, 48 h; actives raise or lower the signal.
Description: LTEA_HepaRG is a cell based, multiplexed-readout assay that uses HepaRG, a human liver cell line, with measurements taken at 48 hours after chemical dosing on a 96-well plate.LTEA_HepaRG_NFKB1 is one of 102 assay component(s) measured in the LTEA HepaRG cell culture assay. It is a marker of Cell proliferation, survival, death.Data from the assay component LTEA_HepaRG_NFKB1 was analyzed into 1 endpoint. This assay endpoint, LTEA_HepaRG_NFKB1, was analyzed with bidirectional fitting relative to DMSO as the negative control and baseline of activity. Using a type of inducible reporter, measures of mRNA induction for gain or loss-of-signal activity can be used to understand regulation of transcription factor activity. To generalize the intended target to other relatable targets, this assay endpoint is annotated to the dna binding intended target family, where the subfamily is NF-kappa B.
A total of 1060 chemcials from the ToxCast library were tested in eight-point concentration-response experiments. Cell culture and cytotoxicity assays were conducted at Thermo Fisher Scientific's Custom Services facility (Madison, WI). A single lot of human HepaRG cells (Thermo Fisher Scientific, Frederick, MD) was used for the cell culture experiments. 96-well format collagen type I coated plates of human HepaRG cells were prepared using established methods. Briefly, cryopreserved HepaRG cells were thawed, plated at a density of approximately 100,000 cells/well in HepaRG Thaw, Plate, and General Purpose media (HPRG770, Thermo Fisher Scientific), and incubated for 48 hours. 0.5% DMSO was selected as vehicle control to balance the requisite need of DMSO in HepaRG cultures to maintain differentiation (for example, baseline metabolism, proportions of hepatocytes vs. cholangiocytes), while enabling further hepatic receptor pathway activation (for example, PXR and CAR) in response to chemical exposure. 48 hours after plating, the culture medium was replaced with HepaRG Serum-Free Incudtion Media. Cells were exposed to each test chemical in duplicate and maintained in CO2 incubators for another 48 hours. Chemical plates were thawed to room temperature and 200x concentrations of treatment groups were prepared. 8-point conentration-reponse curves were made with the highest exposure at 100 uM, followed by half-log dilutions, all in 0.5% DMSO. Each test plate contained variouse controls, induction positive controls (1mM phenobarbital), cytotoxicity positive controls ([…] aflatoxin B1), vehicle controls (0.5% DMSO), and total lysis controls (0.5% DMSO). Cell morphology images were taken using an Essen IncuCyte FLR automated microscope, with six 96-well plates imaged in about 24 minutes. Images were captured and exported and JPEG files. Spent culture media was transfered to black-well plates for the LDH assay, and remaining media was sorted at -80 C for later use. Cells were treated with RLT buffer and frozen until shipped for gene expression analysis. Total RNA was isolated from the cell suspension in 75 uL of Buffer RLT (Qiagen, Germantown, MD 20874) by Quintiles/Expression Analysis (Durham, NC) using a custom isolation procedure. Total RNA from each plate well was transferred to a preamplification plate. Fluidigm's 96.96 Dynamic ArrayTM (Fluidigm, Amsterdam, the Netherlands) technology was used for gene expression analyses by quantitative reverse transcription polymerase chain reaction (qRT-PCR, performed by Quintiles/Expression Analysis, Durham, NC)89. Standard TaqManTM Assays (Applied Biosystems/ThermoFisher Scientific, Foster City, CA) were used to assess the expression of 93 genes selected based on their selectivity and sensitivity to important hepatic receptors known to be modulated by environmental chemicals; importance in human hepatocyte functionality; and hepatotoxicity. […]

Chain of Nuclear factor NF-kappa-B p105 subunit (Homo sapiens) (P19838 whole entry, looked up): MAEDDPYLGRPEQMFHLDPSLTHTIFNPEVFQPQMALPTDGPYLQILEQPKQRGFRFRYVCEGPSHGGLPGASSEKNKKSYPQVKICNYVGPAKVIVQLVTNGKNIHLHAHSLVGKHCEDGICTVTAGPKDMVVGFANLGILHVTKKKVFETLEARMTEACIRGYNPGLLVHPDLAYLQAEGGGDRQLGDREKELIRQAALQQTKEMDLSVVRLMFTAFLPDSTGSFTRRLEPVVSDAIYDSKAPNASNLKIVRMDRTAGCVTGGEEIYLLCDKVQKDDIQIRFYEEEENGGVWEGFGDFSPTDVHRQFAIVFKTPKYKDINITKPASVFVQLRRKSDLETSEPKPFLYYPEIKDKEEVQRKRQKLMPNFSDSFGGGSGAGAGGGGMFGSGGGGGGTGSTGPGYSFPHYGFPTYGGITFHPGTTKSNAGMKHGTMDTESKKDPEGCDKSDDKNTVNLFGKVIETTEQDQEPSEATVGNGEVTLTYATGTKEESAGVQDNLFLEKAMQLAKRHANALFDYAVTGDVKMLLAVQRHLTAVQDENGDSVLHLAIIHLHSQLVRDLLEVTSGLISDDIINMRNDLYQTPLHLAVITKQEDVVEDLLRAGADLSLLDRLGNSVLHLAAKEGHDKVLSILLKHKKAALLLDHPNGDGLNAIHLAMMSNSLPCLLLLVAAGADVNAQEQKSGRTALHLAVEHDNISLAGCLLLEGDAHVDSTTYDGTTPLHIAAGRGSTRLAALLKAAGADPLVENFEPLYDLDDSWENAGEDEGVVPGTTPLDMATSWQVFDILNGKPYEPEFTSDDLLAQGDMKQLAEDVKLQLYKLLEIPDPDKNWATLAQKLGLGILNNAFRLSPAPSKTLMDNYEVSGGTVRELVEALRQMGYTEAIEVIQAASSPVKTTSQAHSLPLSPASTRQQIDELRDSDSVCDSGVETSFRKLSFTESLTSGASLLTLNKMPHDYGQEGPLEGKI

Compound | outcome | AC50
CCCCCCCCCCCCCCCS(=O)(=O)Oc1ccccc1 | inactive | 
CCCCCCCCCCCCc1ccccc1S(=O)(=O)O | inactive | 
Cc1oc(-c2ccccc2)nc1CCOc1ccc(C[C@H](Nc2ccccc2C(=O)c2ccccc2)C(=O)O)cc1 | inactive | 
CCC(=C(c1ccc(O)cc1)c1ccc(OCCN(C)C)cc1)c1ccccc1 | inactive | 
O=c1c(-c2ccc(O)cc2)coc2cc(O)ccc12 | inactive | 
Oc1cc2ccccc2c2ccccc12 | inactive | 
CC(C)CCCCCCOC(=O)CCCCC(=O)OCCCCCCC(C)C | inactive | 
CC(C)(C)c1cccc(C(C)(C)C)c1O | inactive | 
C#C[C@]1(O)CC[C@H]2[C@@H]3CCC4=CC(=O)CC[C@@H]4[C@H]3CC[C@@]21C | inactive | 
Nc1cccc2c(N)cccc12 | inactive | 
COCC(C)OCC(C)O (stereo not given) | inactive | 
O=C(O)c1ccccc1C(c1ccc(O)cc1)c1ccc(O)cc1 | inactive | 
CC(=O)NC1(c2cccc(F)c2)CCN(CC[C@@]2(c3ccc(Cl)c(Cl)c3)CN(c3ccccc3)C(=O)CO2)CC1 |  | 61.6 µM (active)
COc1ccc([N+](=O)[O-])cc1N | inactive | 
CCC(C)(C)C1CCC(O)CC1 (stereo not given) | inactive | 
CC1=C(/C=C/C(C)=C/C=C/C(C)=C/C(=O)O)C(C)(C)CCC1 | inactive | 
OCCC(F)(F)C(F)(F)C(F)(F)C(F)(F)C(F)(F)C(F)(F)C(F)(F)C(F)(F)F | inactive | 
CCc1nn(C2CCCCC2)c2cc(C3(C#N)CCC(C(=O)O)CC3)ccc12 (stereo not given) | inactive | 
CN1CCN(c2ccccc2/C=C2\SCCN(c3ccc(Cl)c(Cl)c3)C2=O)CC1 | inactive | 
CN(C)C=O | inactive | 

Compound | outcome | AC50
N#C[C@@H]1CC(F)(F)CN1C(=O)CNC1CC2CCC(C1)N2c1ncccn1 (stereo not given in full) |  | 1.8 µM (active)
C=C(C)C(=O)OCCC(F)(F)C(F)(F)C(F)(F)C(F)(F)C(F)(F)C(F)(F)F | inactive | 
CCOC(=O)CC(O)(CC(=O)OCC)C(=O)OCC | inactive | 
CCCCCCCCOC(=O)CCCCCCCCC(=O)OCCCCCCCC | inactive | 
O=C(O)Cc1cc(I)c(Oc2cc(I)c(O)c(I)c2)c(I)c1 |  | 52.8 µM (active)
CCCCCCCCCCCCN1CCCC1=O | inactive | 
CC#C[C@]1(O)CC[C@H]2[C@@H]3CCC4=CC(=O)CCC4=C3[C@@H](c3ccc(N(C)C)cc3)C[C@@]21C |  | 50 µM (active)
CCCCC(CC)COC(=O)CCCCC(=O)OCC(CC)CCCC (stereo not given) | inactive | 
NC(=O)N(O)[C@@H]1C=C[C@H](Oc2cccc(Oc3ccc(F)cc3)c2)C1 |  | 74.4 µM (active)
CC(C)(C)CC(C)(C)c1ccc(O)c(-n2nc3ccccc3n2)c1 | inactive | 
CC(O)CO (stereo not given) | inactive | 
O=[N+]([O-])c1ccc(O)cc1 | inactive | 
CCCCOCCO | inactive | 
C[C@@H]1C[C@H]2[C@@H]3CCC4=CC(=O)C=C[C@]4(C)[C@@]3(F)[C@@H](O)C[C@]2(C)[C@@]1(O)C(=O)COP(=O)(O)O | inactive | 
COCC(C)O (stereo not given) | inactive | 
c1ccc2c(c1)ccc1ccccc12 | inactive | 
Cc1cc(CCN2CCN(c3nsc4ccccc34)CC2)cc2c1NC(=O)CC2(C)C | inactive | 
ClC1=C(Cl)C(Cl)(Cl)C(Cl)=C1Cl | inactive | 
CCCOc1sc(C(=O)N2CCC(c3cc(CN)ccc3F)CC2)c(C)c1Br | inactive | 
c1ccc2c(c1)Cc1ccccc1-2 | inactive | 
